In PubChem BioAssay (NCI):
Compounds without any hit were thinned out: in the full panel of roughly 79,000, 15% have a hit. Activity calls are given as the source filed them. Cut-off read from the data, not from the text of the source: active = growth inhibition above about 70%; inactive = the rest.

Tests used:
[1] = NCI Yeast Anticancer Drug Screen. Data for the rad50 strain (AID 155);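 note: 0% = growth of vehicle-only cultures of the same strain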; details: S. cerevisiae rad50 strain growth inhibition, stronger effect = higher value
How it was run: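 Genetically altered yeast (DNA repair pathway); compound treatment; growth inhibition vs vehicle ctrl.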

[2] = NCI Yeast Anticancer Drug Screen. Data for the mec2-1 strain (AID 157); details: S. cerevisiae mec2-1 strain, stronger effect = higher value
How it was run: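 Test agents were screened against the mec2-1 yeast strain, with defined DNA repair or cell cycle alteration. Growth was scored as inhibition against vehicle-only controls.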

[3] = NCI Yeast Anticancer Drug Screen. Data for the sgs1 mgt1 strain (AID 161);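 note: 0% = growth of cultures given vehicle only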; details: S. cerevisiae sgs1 mgt1 strain, stronger effect = higher value
How it was run: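 Read-out: growth inhibition vs vehicle controls. Cells: mutant yeast strain deficient in DNA damage repair.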

[4] = NCI Yeast Anticancer Drug Screen. Data for the cln2 rad14 strain (AID 165);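 note: 0% = growth equal to vehicle treated cultures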; details: S. cerevisiae cln2 rad14 strain, stronger effect = higher value
How it was run: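 Growth of compound-exposed yeast (cln2 rad14 genotype) measured and expressed as inhibition relative to vehicle.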

[5] = NCI Yeast Anticancer Drug Screen. Data for the bub3 strain (AID 167); details: S. cerevisiae bub3 mutant strain, stronger effect = higher value
How it was run: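 Yeast carrying a defined mutation is treated with each compound, and growth is compared with that of vehicle-exposed cells to give inhibition.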

[6] = NCI Yeast Anticancer Drug Screen. Data for the mlh1 rad18 strain (AID 175); details: S. cerevisiae mlh1 rad18 strain growth inhibition, stronger effect = higher value
How it was run: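 In this whole-cell yeast screen, a strain with altered DNA damage repair is challenged with compound, and its growth is measured against matched vehicle-treated controls.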

[7] = at 5.0 µM (retest, dose inferred, filed as 0.5)
[8] = at 50.0 µM (retest, dose inferred, filed as 5.0)

Measured: growth inhibition

O=[N+]([O-])c1ccc(Cl)cc1C=NC12CC3CC(CC(C3)C1)C2
active: [1]; at 50.0 µM 80.8%
inactive: [1]; [7] 15% | [1]; [8] 16% | [2]; [7] 12% | [2]; [8] 13% | [2]; at 50.0 µM 69% | [3]; [7] 16% | [3]; [8] 23% | [3]; at 50.0 µM 22.4% | [4]; [7] 3% | [4]; [8] 14% | [4]; at 50.0 µM 8.55% | [5]; [7] 4% | [5]; [8] 9% | [5]; at 50.0 µM 4.2% | [6]; [7] 13% | [6]; [8] 15% | [6]; at 50.0 µM 54.6%

Nc1nc(N)c2cc(S(=O)c3ccc4ccccc4c3)ccc2n1 (stereo not given)
active: [2]; at 50.0 µM 79.2%
inactive: [1]; [7] 4% | [1]; [8] 17% | [1]; at 50.0 µM 24.2% | [2]; [7] 29% | [2]; [8] 64% | [3]; [7] 2% | [3]; [8] 9% | [3]; at 50.0 µM 19.5% | [4]; [7] -1% | [4]; [8] -18% | [4]; at 50.0 µM -42.4% | [5]; [7] -21% | [5]; [8] -19% | [5]; at 50.0 µM -13.9% | [6]; [7] -4% | [6]; [8] 3% | [6]; at 50.0 µM 13.5%

CCOC(=O)/C(=C/c1ccc2ccccc2c1)P(=O)(OCC)OCC
inactive: [1]; [7] -17% | [1]; [8] -15% | [2]; [7] 6% | [2]; [8] -13% | [2]; at 50.0 µM 69.2% | [3]; [7] -6% | [3]; [8] -5% | [3]; at 50.0 µM 66.8% | [4]; [7] 10% | [4]; [8] 19% | [5]; [7] 16% | [5]; [8] 9% | [6]; [7] -18% | [6]; [8] -7% | [6]; at 50.0 µM 58%
active: [1]; at 50.0 µM 76.6% | [4]; at 50.0 µM 71.1% | [5]; at 50.0 µM 75.5%

CCN(CC)CCCNc1c(O)cc(C)c2sc3ccccc3c(=O)c12
inactive: [1]; [7] 17% | [2]; [7] 6% | [3]; [7] 4% | [4]; [7] 12% | [5]; [7] 14% | [6]; [7] 6%
active: [1]; [8] 98% | [1]; at 50.0 µM 98.7% | [2]; [8] 99% | [2]; at 50.0 µM 99.2% | [3]; [8] 99% | [3]; at 50.0 µM 99% | [4]; [8] 96% | [4]; at 50.0 µM 98.3% | [5]; [8] 95% | [5]; at 50.0 µM 98.4% | [6]; [8] 98% | [6]; at 50.0 µM 98.8%

COc1ccc(N=N/N=c2\sc3cc(OC)ccc3n2C)cc1
inactive: [1]; [7] 7% | [1]; at 50.0 µM 29.4% | [2]; [7] 3% | [2]; [8] 46% | [2]; at 50.0 µM 5.1% | [3]; [7] -2% | [3]; [8] 22% | [3]; at 50.0 µM 11.9% | [4]; [7] -2% | [4]; [8] 63% | [4]; at 50.0 µM 24.5% | [5]; [7] -5% | [5]; [8] 36% | [5]; at 50.0 µM -3.4% | [6]; [7] -6% | [6]; at 50.0 µM 46.8%
active: [1]; [8] 80% | [6]; [8] 71%

COC(=O)C12CCC(=O)C(C)=C1CCC(OC)(OC)C2 (stereo not given)
active: [1]; at 50.0 µM 95.2% | [6]; at 50.0 µM 82.3%
inactive: [1]; [7] -5% | [1]; [8] 4% | [2]; [7] -10% | [2]; [8] 6% | [2]; at 50.0 µM 16.9% | [3]; [7] 7% | [3]; [8] 17% | [3]; at 50.0 µM 66.5% | [4]; [7] -2% | [4]; [8] -7% | [4]; at 50.0 µM -1% | [5]; [7] -2% | [5]; [8] -3% | [5]; at 50.0 µM 61.8% | [6]; [7] 10% | [6]; [8] 11%

S=C(N/N=C/c1ccccn1)Nc1ccccn1
active: [1]; [8] 99% | [1]; at 50.0 µM 90.8% | [2]; [8] 99% | [2]; at 50.0 µM 92.9% | [3]; [8] 99% | [3]; at 50.0 µM 91.5% | [4]; [8] 98% | [4]; at 50.0 µM 88.5% | [5]; [8] 98% | [5]; at 50.0 µM 90.9% | [6]; [8] 96% | [6]; at 50.0 µM 90.1%
inactive: [1]; [7] -1% | [2]; [7] -2% | [3]; [7] 3% | [4]; [7] -15% | [5]; [7] -2% | [6]; [7] -3%

O=C(Oc1cccc2cccnc12)c1ccccc1
active: [1]; [8] 97% | [1]; at 50.0 µM 96.4% | [2]; [8] 98% | [2]; at 50.0 µM 97% | [3]; [8] 97% | [3]; at 50.0 µM 93.6% | [4]; [8] 85% | [4]; at 50.0 µM 91.2% | [5]; [8] 99% | [5]; at 50.0 µM 98% | [6]; [8] 98% | [6]; at 50.0 µM 95.2%
inactive: [1]; [7] 4% | [2]; [7] -22% | [3]; [7] -4% | [4]; [7] 2% | [5]; [7] 28% | [6]; [7] 7%

Cc1cc(Cl)c(O)c(-c2cc(-c3cccc([N+](=O)[O-])c3)c3c(N)[nH]c(=S)nc3n2)c1
inactive: [1]; [7] -6% | [1]; [8] 46% | [1]; at 50.0 µM 28.6% | [2]; [7] -6% | [2]; [8] 23% | [2]; at 50.0 µM 23.2% | [3]; [7] 3% | [3]; [8] 38% | [3]; at 50.0 µM 20.3% | [4]; [7] 12% | [4]; [8] 33% | [4]; at 50.0 µM 55% | [5]; [7] -5% | [5]; [8] 45% | [5]; at 50.0 µM -6.15% | [6]; [7] 5% | [6]; [8] 50% | [6]; at 50.0 µM 25.8%

Oc1ccc(-c2ccccc2)cc1Br
active: [1]; [8] 99% | [1]; at 50.0 µM 99.4% | [2]; [8] 100% | [2]; at 50.0 µM 99.7% | [3]; [8] 99% | [3]; at 50.0 µM 99.5% | [4]; [8] 99% | [4]; at 50.0 µM 98.5% | [5]; [8] 99% | [5]; at 50.0 µM 99.5% | [6]; [8] 99% | [6]; at 50.0 µM 99.5%
inactive: [1]; [7] 14% | [2]; [7] 3% | [3]; [7] 1% | [4]; [7] -9% | [5]; [7] -3% | [6]; [7] 9%
